The list is not random: actives were taken first. Their share in the collection is about 3.2%.
TMEM16A inh: blocks the mouse calcium-activated chloride channel TMEM16A | Q8BHY3 | HEK293 TMEM16A/YFP iodide influx fluorescence, ionomycin | normalized B-score (activity score, 25-100; higher = stronger inhibition) at 10 µM | hit rate 1.2% among 310,000 | AID 588511;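 active = ratio plate-corrected score three or more library SD toward inhibition, starting fluorescence score within five deviations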;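 also: score derived from kinetic fluorescence span divided by baseline fluorescence per well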
CHT inh: inhibitors of human choline transporter CHT; Q9GZV3; CHT-expressing cells, membrane potential dye, choline response; stronger effect = lower value; B-score at 10 µM; hit rate 0.86% among 310,000; AID 488975;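 active = B-score over 3 SD under the library average, and starting fluorescence ratio not unusually high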;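 also: choline stimulus applied at its EC90 after an EC20 pre-addition; B-score computed on integrated fluorescence ratio after choline addition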
CHT PAM: human CHT allosteric activation. B-score at 10 µM. hit rate 0.49% among 310,000. AID 488977. CHT-expressing cells, membrane potential dye, choline EC20; stronger effect = higher value; LV-AA mutant CHT in HEK293 cells;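 active = initial fluorescence not abnormally high and integrated response B-score, plate-corrected, over 3 SD above library mean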
TMEM16A act: activates or potentiates the mouse TMEM16A chloride channel; Q8BHY3; HEK293 TMEM16A/YFP-H148Q/I152L, iodide quench fluorescence; stronger effect = lower value; B-score at 10 µM; hit rate 0.3% among 340,000; AID 623877;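 active = fluorescence-ratio B-score plate-corrected deviation score at least 3 library SD below zero, with starting fluorescence score within 5 deviations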;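 also: channel opened by trigger with iodide after compound preincubation; score built on the fluorescence ratio of max minus min over baseline; more negative score means more quench and so TMEM16A activation or potentiation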
HDAC3 inh: human HDAC3 inhibition | hit rate 0.15% among 320,000 | recombinant HDAC3, fluorogenic peptide/trypsin coupled, fluorescence | inhibition, % at 8.3 µM | AID 2718; in the data active = inhibition above about 26%, passing the limit was not always enough; inconclusive = no clear call, values can overlap the other calls
Target sequence (O15379 whole entry, looked up): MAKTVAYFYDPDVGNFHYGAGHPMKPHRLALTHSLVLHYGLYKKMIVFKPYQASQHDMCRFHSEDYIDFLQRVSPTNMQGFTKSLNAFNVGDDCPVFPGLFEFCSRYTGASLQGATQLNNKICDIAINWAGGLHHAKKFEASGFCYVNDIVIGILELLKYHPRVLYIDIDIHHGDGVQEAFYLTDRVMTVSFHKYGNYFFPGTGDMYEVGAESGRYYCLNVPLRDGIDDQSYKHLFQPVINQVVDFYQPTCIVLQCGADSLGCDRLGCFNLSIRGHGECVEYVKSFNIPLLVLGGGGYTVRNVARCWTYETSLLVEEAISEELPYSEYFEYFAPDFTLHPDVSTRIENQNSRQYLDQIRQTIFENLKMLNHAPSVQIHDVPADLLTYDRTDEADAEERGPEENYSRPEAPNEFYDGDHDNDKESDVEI
PHOSPHO1 block: blocks human PHOSPHO1 phosphatase activity; Q8TCT1; recombinant PHOSPHO1, absorbance phosphatase assay; inhibition, % at 13.3 µM; hit rate 1.1% among 290,000; in the data active = inhibition above about 60%
CHT inh conf: confirmation of human choline transporter CHT inhibitors; hit rate 70% among 2,400; CHT-expressing cells, choline membrane potential dye; LV-to-AA substituted CHT, HEK293 cells; shares compounds with CHT inh; CHT activity remaining % of control (stronger effect = lower value), % at 10 µM; AID 493221;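 active = choline transporter activity left, mean of duplicates at 10 µM, below buffer-only control mean minus 3 SD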;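 also: depolarization triggered by choline at its EC90 following an EC20 pre-addition; 0% = hemicholinium-3 full block and 100% = buffer-only control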
HEK293 CHT ctr: activity in parental HEK293 cells lacking CHT; shares compounds with CHT inh; membrane potential dye, choline response; active = decrease or increase beyond buffer ±3SD; membrane potential ratio readout (active if shifted either direction beyond buffer ±3SD; no single direction) at 10 µM; hit rate 4% among 2,400; AID 493222;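 also: parental cells lack the transporter so any hit is non-specific; ratio is peak minus trough fluorescence over baseline after EC90 choline challenge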
An asterisk follows results filed as active; i = inactive; ? = inconclusive; . = not tested or not shown.

SMILES | TMEM16A inh | CHT inh | CHT PAM | TMEM16A act | HDAC3 inh | PHOSPHO1 block | CHT inh conf | HEK293 CHT ctr
Cc1sc2nc(SCCN(C)C)n(-c3ccccc3)c(=O)c2c1-c1ccc(F)cc1 | i | -5.92* | i | i | 6.7 | 1.5 | 26.2%* | i
CCN1CCN(C(=O)C2=CC(c3ccc(C)cc3)=NS(=O)(=O)N2C)CC1 | i | -6.57* | i | i | 8.8 | 33.4 | i | i
O=C(CN1C(=O)NC(c2ccccc2)(c2ccccc2)C1=O)NC1CCCC1 | . | . | . | i | -2.2 | . | . | .
O=[N+]([O-])c1ccc(O)c(C2=NNC(c3ccccc3F)C2)c1 (centres undefined) | 100* | -10.2* | i | i | 4.3 | 28.1 | 19.5%* | i
O=C(Nc1cccc(S(=O)(=O)NC2=NCCC2)c1)c1cc(Cl)ccc1[N+](=O)[O-] | i | -6.78* | i | i | . | . | 20.6%* | i
Cc1ccc(N(CN2C(=O)NC(C)(C)C2=O)CN2C(=O)NC(C)(C)C2=O)cc1 | i | i | i | i | 4.2 | -41.5 | . | .
Cc1cc(C)n(-c2ccc(C(=O)Nc3cccnc3)cc2)n1 | i | i | i | i | -2.4 | 27.7 | . | .
O=C(C1CCCN1S(=O)(=O)c1cccc2nsnc12)N1CCCCC1 (centres undefined) | 25* | -9.82* | i | i | 3.1 | 32.2 | i | i
Cc1ccc2c(c1)C1CN(C)CCC1N2C(=O)c1ccccc1NS(=O)(=O)c1cccc(C(F)(F)F)c1 (centres undefined) | i | -6.92* | i | i | 18.5 | -1.0 | 36.9%* | i
COc1cccc(NC(=O)N2CCCC2)c1 | i | i | i | i | -1.5 | 5.8 | . | .
CCOc1ccc(OCc2ccc(C(=O)N3CCCC3)o2)cc1 | i | -8.07* | i | i | -8.8 | 1.8 | 42.0%* | i
Cc1ccc(C(C)NC(=O)C2CCCC2)cc1C (centres undefined) | i | -5.39* | i | i | 1.7 | . | 44.0%* | i
CCOC(=O)C1CCN(CC(=O)c2c(C)[nH]c3ccccc23)CC1 | i | i | i | i | -1.1 | -3.3 | . | .
COc1ccc(-c2cc(C3CCN(c4cc(Cl)nc(N)n4)CC3)[nH]n2)cc1 | i | i | i | i | 3.8 | 20.1 | . | .
Oc1cccc(-n2nnnc2SCc2ccccc2F)c1 | i | -6.28* | i | i | 1.5 | 24.1 | 56.8%* | i
CC(=O)Nc1ccc(-c2csc(NNC(=O)c3ccc(C)cc3)n2)cc1 | i | i | i | i | -3.1 | -94.7 | . | .
CC(C)C[C@H](NC(=O)c1[nH]cnc1C(=O)Nc1ccc(CNC(=O)OC(C)(C)C)cc1)C(=O)OCc1ccccc1 | i | i | i | i | 3.1 | 11.1 | . | .
Cc1ccc(NC(=O)CSCC(=O)Nc2nnc(C3CC3)s2)cc1 | i | i | i | i | 4.0 | . | . | .
COc1ccc2ccccc2c1C1CC(=O)N2CN(C)CSC2=C1C#N (centres undefined) | i | i | i | i | 10.3 | 54.3 | . | .
C[N+]1([O-])[C@@H]2Cc3cc4c(cc3[C@@H]1Cc1cc3c(cc12)OCO3)OCO4 (some centres undefined) | i | i | i | i | 15.4 | 22.1 | . | .
CCCS(=O)(=O)N1CCN(Cc2ccco2)CC1 | i | -6.69* | i | i | -9.1 | 3.4 | i | i
COc1ccc(Cl)cc1C(=O)CSc1nnnn1C1CCCC1 | i | i | i | i | 5.6 | 19.2 | . | .
COc1ccc(C(=O)NCC(=O)N/N=C/c2c(C)[nH]c3ccccc23)cc1 | i | i | i | i | 9.8 | 1.5 | . | .
c1ccc(C(c2ccccc2)N2CCN(Cc3nnnn3C3CCCC3)CC2)cc1 | i | -5.57* | i | i | -0.8 | 15.6 | i | i
COc1cc(/C=C/C(=O)NNC(=O)c2cccc(S(=O)(=O)N(C)C)c2)cc(OC)c1OC | . | . | . | i | . | . | . | .
SMILES | TMEM16A inh | CHT inh | CHT PAM | TMEM16A act | HDAC3 inh | PHOSPHO1 block | CHT inh conf | HEK293 CHT ctr
Nc1ccccc1N=c1ssnc1Cl | . | . | . | i | . | 42.1 | . | .
Oc1ccccc1C1=NOC(O)(C(F)F)C1 (centres undefined) | i | i | i | i | -7.5 | 24.4 | . | .
CC1CCN(S(=O)(=O)c2ccc3c(c2)c(=O)c(C(=O)NC2CCCC2)cn3C)CC1 | i | -7.31* | i | i | 5.6 | 26.1 | 52.0%* | i
Cc1ccccc1CNc1ccc(C(CC(N)=O)NC(=O)c2ccccc2)cc1[N+](=O)[O-] (centres undefined) | i | -5.39* | i | i | 1.3 | 29.7 | i | i
Nc1ccc(-c2ccc(N)cc2C(F)(F)F)c(C(F)(F)F)c1 | i | -5.75* | i | i | 13.0 | 3.7 | 50.7%* | i
Cc1ccc2c(CC(=O)OCc3cc(=O)n4c(n3)sc3ccccc34)coc2c1 | i | i | i | i | 3.4 | 29.2 | . | .
C#CCOCCOCCOCCNc1nc(N2CCN(C(=O)CCCCCCCCCCNC(=O)[C@@H](CCSC)n3cc(CCO)nn3)CC2)nc(N2CCN(C(=O)CCCCCCCCCCNC(=O)[C@H](CO)n3cc(CCCCCN)nn3)CC2)n1 | i | i | i | i | 19.1 | . | . | .
COc1ccc(Nc2c(-c3ccc(OC)cc3)nc3cnccn23)cc1 | i | i | i | i | 10.3 | 4.4 | . | .
Cc1ccc(C(=O)n2ncn(C)c2=S)cc1 | . | . | . | i | . | 20.5 | . | .
CCN(CC)CCNC(=O)c1ccc(N2CCCCC2)c(NS(=O)(=O)c2ccc(C)cc2)c1 | i | -5.59* | i | i | 2.9 | 3.5 | 48.6%* | 4.03*
CC(OC(=O)c1ccccc1NS(=O)(=O)c1cccc(N)c1)C(=O)N(C)Cc1ccccc1 (centres undefined) | i | i | i | i | 1.5 | -1.1 | . | .
COc1cc(/C=C2\S/C(=N/S(=O)(=O)Cc3ccccc3)NC2=O)c([N+](=O)[O-])cc1OC | i | -4.95* | i | i | 4.8 | 1.5 | 48.6%* | i
Cc1cc(C)cc(NS(=O)(=O)c2cnc(Cl)c(Cl)c2)c1 | i | -8.01* | i | i | -0.5 | 12.5 | 52.0%* | i
COc1ccccc1NS(=O)(=O)c1ccc(C)c(C(=O)NCC(c2ccco2)N2CCCCC2)c1 (centres undefined) | i | -16.1* | i | i | 0.1 | . | -4.8%* | i
O=C(C[C@@H]1C/C=C/CC[C@@H](Cc2ccc(F)cc2)C(=O)O[C@@H](c2ccccc2)CNC1=O)NCCO | . | . | . | i | -1.8 | . | . | .

Screening results: PubChem BioAssay, several laboratories
